Values joined by “and” are separate entries in the source; they are usually repeats but may differ in a detail not shown here. Equal entries are not always repeated. Among all 5,500 compounds or so, about 2,000 (36%) were called active. Inconclusive results (about 18%) are left out. No stated cut-off is given here; in the data, active means normalized growth mostly below about 0.91 (no sharp cut-off); inconclusive means no clear call, values can overlap the other calls; inactive means mostly above about 0.92. Some of the results follow.
Test: chemical genetic growth profiling, strain panel (AID 1159580);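 further: tested at 20 µM; growth read once vehicle control cultures reached saturation at 30 °C; 1 = growth at the plate median or of vehicle wells; lower values mean less growth of the strain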
Settings: S. cerevisiae deletion strains, growth OD

Measured: normalized growth

NCCCCN=C(N)N
inactive: locus YAL013W, strain DEP1, active compounds read low 1 | locus YAL021C, strain ccr4, active compounds read low 1.02 | locus YAL026C, strain drs2, active compounds read low 1.03 | locus YAL030W, strain snc1, active compounds read low 1.03 | locus YAL040C, strain CLN3, active compounds read low 1 | locus YBL061C, strain skt5, active compounds read low 1.01 | locus YBR009C, strain hhf1, active compounds read low 1.02 | locus YBR021W, strain FUR4, active compounds read low 0.983 | locus YBR023C, strain chs3, active compounds read low 1.03 | locus YBR171W, strain sec66, active compounds read low 1.03 | locus YBR229C, strain ROT2, active compounds read low 0.996 | locus YBR231C, strain swc5, active compounds read low 1.01 | locus YBR279W, strain paf1, active compounds read low 1.01 | locus YCL011C, strain gbp2, active compounds read low 1.03 | locus YCL016C, strain dcc1, active compounds read low 1.01 | locus YCL029C, strain bik1, active compounds read low 0.979 | locus YCL061C, strain MRC1 (second series), active compounds read low 1.01 | locus YCL069W, strain vba3, active compounds read low 1.02 | locus YCR088W, strain abp1, active compounds read low 1.04 | locus YDL005C, strain med2, active compounds read low 1.04 | locus YDL035C, strain GPR1, active compounds read low 1.02 | locus YDL040C, strain nat1, active compounds read low 1.02 | locus YDL074C, strain BRE1, active compounds read low 0.992 | locus YDL101C, strain DUN1, active compounds read low 0.998 | locus YDL134C, strain PPH21, active compounds read low 1.04 | locus YDL185W, strain tfp1, active compounds read low 0.976 | locus YDL192W, strain arf1, active compounds read low 0.986 | locus YDR001C, strain nth1, active compounds read low 1.01 | locus YDR069C, strain doa4, active compounds read low 1.02 | locus YDR101C, strain arx1, active compounds read low 0.968 | locus YDR137W, strain rgp1, active compounds read low 1.04 | locus YDR150W, strain NUM1, active compounds read low 1 | locus YDR159W, strain sac3, active compounds read low 1 | locus YDR162C, strain NBP2, active compounds read low 1.01 | locus YDR195W, strain ref2 1.04 | locus YDR297W, strain sur2, active compounds read low 1.02 | locus YDR318W, strain mcm21, active compounds read low 1 | locus YDR334W, strain swr1, active compounds read low 1.02 | locus YDR335W, strain msn5, active compounds read low 1.03 | locus YDR363W, strain ESC2, active compounds read low 0.994 | locus YDR388W, active compounds read low 0.976 | locus YDR392W, strain spt3, active compounds read low 0.992 | locus YDR502C, strain sam2, active compounds read low 0.987 | locus YEL003W, strain gim4, active compounds read low 1.02 | locus YEL037C, strain rad23, active compounds read low 1.02 | locus YEL061C, strain CIN8 (second series), active compounds read low 1.03 | locus YEL061C, strain CIN8, active compounds read low 1 | locus YER002W, strain NOP16, active compounds read low 1.03 | locus YER015W, strain faa2, active compounds read low 1.03 | locus YER016W, strain bim1, active compounds read low 1.01 | locus YER110C, active compounds read low 0.977 | locus YER111C, strain swi4, active compounds read low 1.03 | locus YER155C, strain BEM2 (second series), active compounds read low 1.02 | locus YER155C, strain BEM2, active compounds read low 0.981 | locus YER167W, strain BCK2, active compounds read low 0.999 | locus YFR010W, strain ubp6, active compounds read low 1.04 | locus YGL078C, strain dbp3, active compounds read low 0.981 | locus YGL086W, strain mad1, active compounds read low 0.963 | locus YGL167C, strain pmr1, active compounds read low 1.02 | locus YGL173C, strain kem1, active compounds read low 1.02 | locus YGL227W, strain vid30, active compounds read low 1.02 | locus YGL240W, strain doc1, active compounds read low 1.02 | locus YGL248W, strain PDE1, active compounds read low 1 | locus YGL253W, strain hxk2, active compounds read low 1.02 | locus YGR078C, strain PAC10, active compounds read low 1 | locus YGR135W, strain pre9, active compounds read low 1 | locus YGR229C, strain SMI1, active compounds read low 1.01 | locus YGR252W, strain gcn5, active compounds read low 1.09 | locus YHR013C, strain ard1, active compounds read low 1.12 | locus YHR027C, strain rpn1, active compounds read low 1.02 | locus YHR030C, strain SLT2, active compounds read low 0.993 and 1.01 | locus YHR079C, strain IRE1 (second series), active compounds read low 0.987 | locus YHR079C, strain IRE1, active compounds read low 1.01 | locus YHR094C, strain hxt1, active compounds read low 0.974 | locus YHR142W, strain chs7, active compounds read low 1.05 | locus YHR200W, strain rpn10, active compounds read low 0.987 | locus YIL066C, strain RNR3, active compounds read low 0.994 | locus YIL073C, strain SPO22, active compounds read low 1.03 | locus YIL125W, strain kgd1, active compounds read low 0.974 | locus YIR030C, strain dcg1, active compounds read low 0.988 | locus YJL092W, strain hpr5, active compounds read low 1.02 | locus YJL095W, strain BCK1 (second series), active compounds read low 1.03 | locus YJL095W, strain BCK1, active compounds read low 1.02 and 0.995 | locus YJL115W, strain asf1, active compounds read low 1.03 | locus YJL129C, strain trk1, active compounds read low 1.06 | locus YJL134W, strain LCB3, active compounds read low 0.998 | locus YJL154C, strain vps35, active compounds read low 1.02 | locus YJL164C, strain tpk1, active compounds read low 1.02 | locus YJL166W, strain qcr8, active compounds read low 1.02 | locus YJL168C, strain set2, active compounds read low 0.981 | locus YJL187C, strain SWE1 (second series), active compounds read low 0.997 | locus YJL187C, strain SWE1, active compounds read low 1.02 | locus YJR043C, strain POL32, active compounds read low 0.993 | locus YJR066W, strain TOR1, active compounds read low 0.973 | locus YKL009W, strain mrt4, active compounds read low 1 | locus YKL068W, active compounds read low 0.994 | locus YKL085W, strain MDH1 (second series), active compounds read low 0.993 | locus YKL085W, strain MDH1, active compounds read low 0.993 | locus YKL160W, strain elf1, active compounds read low 1.02 | locus YKL190W, strain CNB1, active compounds read low 1.01 | locus YKR001C, strain vps1, active compounds read low 0.963 | locus YKR026C, strain gcn3, active compounds read low 1.02 | locus YKR091W, strain srl3, active compounds read low 1.02 | locus YLL001W, strain dnm1, active compounds read low 1.01 | locus YLL026W, active compounds read low 1.02 | locus YLL041C, strain sdh2, active compounds read low 1.02 | locus YLR027C, strain aat2, active compounds read low 1.03 | locus YLR039C, strain RIC1, active compounds read low 1.01 | locus YLR058C, strain SHM2, active compounds read low 1.01 | locus YLR102C, strain apc9, active compounds read low 0.985 | locus YLR113W, strain HOG1, active compounds read low 1 | locus YLR221C, strain rsa3, active compounds read low 1.01 | locus YLR258W, strain gsy2, active compounds read low 1.02 | locus YLR262C, strain YPT6 (second series), active compounds read low 1.04 | locus YLR262C, strain YPT6, active compounds read low 1.06 | locus YLR268W, strain sec22, active compounds read low 0.957 | locus YLR320W, strain mms22, active compounds read low 1.02 | locus YLR330W, strain CHS5, active compounds read low 0.978 | locus YLR342W, strain FKS1 (second series), active compounds read low 1.01 | locus YLR342W, strain FKS1, active compounds read low 1.01 | locus YLR357W, strain rsc2, active compounds read low 1.05 | locus YLR370C, strain arc18, active compounds read low 1.03 | locus YLR371W, strain rom2, active compounds read low 0.972 | locus YLR384C, strain iki3, active compounds read low 1.03 | locus YLR418C, strain cdc73, active compounds read low 1.01 | locus YML016C, strain PPZ1, active compounds read low 0.991 | locus YML032C, strain rad52, active compounds read low 1.02 | locus YML120C, strain ndi1, active compounds read low 1.04 | locus YML124C, strain tub3, active compounds read low 0.987 | locus YMR058W, strain fet3, active compounds read low 1.02 | locus YMR078C, strain ctf18, active compounds read low 0.986 | locus YMR125W, strain sto1, active compounds read low 1.03 | locus YMR129W, active compounds read low 1.02 | locus YMR205C, strain PFK2, active compounds read low 1.02 | locus YMR223W, strain ubp8, active compounds read low 1 | locus YMR231W, strain pep5, active compounds read low 1.03 | locus YMR263W, strain SAP30, active compounds read low 1.01 | locus YMR307W, strain GAS1, active compounds read low 1.04 and 0.995 | locus YNL067W, strain RPL9B, active compounds read low 1.01 | locus YNL071W, strain lat1, active compounds read low 1.02 | locus YNL153C, strain GIM3, active compounds read low 1.01 | locus YNL175C, strain NOP13, active compounds read low 0.997 | locus YNL183C, strain NPR1, active compounds read low 0.959 | locus YNL197C, strain WHI3, active compounds read low 1.01 | locus YNL209W, strain ssb2, active compounds read low 1.02 | locus YNL224C, strain SQS1, active compounds read low 1.01 | locus YNL233W, strain BNI4, active compounds read low 0.988 | locus YNL248C, strain rpa49, active compounds read low 1.02 | locus YNL250W, strain rad50, active compounds read low 0.974 | locus YNL271C, strain bni1, active compounds read low 0.976 | locus YNL298W, strain CLA4, active compounds read low 0.969 | locus YNL307C, strain MCK1, active compounds read low 0.973 | locus YNL322C, strain KRE1 (second series), active compounds read low 1.03 | locus YNL322C, strain KRE1, active compounds read low 1 | locus YNR049C, strain mso1, active compounds read low 1.02 | locus YNR052C, strain pop2, active compounds read low 0.995 | locus YOL012C, strain htz1 0.814 | locus YOL147C, strain pex11, active compounds read low 0.993 | locus YOR001W, strain rrp6, active compounds read low 1.03 | locus YOR061W, strain CKA2, active compounds read low 1 | locus YOR069W, strain VPS5, active compounds read low 0.994 | locus YOR070C, strain gyp1, active compounds read low 1.02 | locus YOR080W, strain dia2, active compounds read low 1.03 | locus YOR083W, strain WHI5 (second series), active compounds read low 1.01 | locus YOR083W, strain WHI5, active compounds read low 1.01 | locus YOR106W, strain vam3, active compounds read low 1.04 | locus YOR136W, strain idh2, active compounds read low 0.972 | locus YOR144C, strain elg1, active compounds read low 0.984 | locus YOR184W, strain ser1, active compounds read low 0.985 | locus YOR265W, strain rbl2, active compounds read low 1.02 | locus YOR270C, strain vph1, active compounds read low 1.05 | locus YOR290C, strain snf2, active compounds read low 1.01 | locus YOR316C, strain cot1, active compounds read low 0.983 | locus YPL051W, strain arl3, active compounds read low 1.01 | locus YPL078C, strain atp4, active compounds read low 1.03 | locus YPL106C, strain sse1, active compounds read low 1.04 | locus YPL240C, strain hsp82, active compounds read low 1.02 | locus YPL256C, strain CLN2, active compounds read low 0.994 | locus YPR119W, strain clb2, active compounds read low 0.988 | locus YPR141C, strain kar3, active compounds read low 0.988 | locus YPR163C, strain tif3, active compounds read low 0.975 | locus YPR167C, strain met16, active compounds read low 0.986 | strain wtn01, active compounds read low 0.939

Reference: PubChem BioAssay AID1159580 (chemical genetic matrix, 2015)
